Measurements published in PubChem BioAssay (EPA / NIEHS).
Calls of active or inactive are those of the source. How the source made its calls: active means hit-call score of the fitted dose curve at least 0.9, where 1 is the maximum; inactive means score below 0.9.

Assays:
Details in all cases: mRNA level, 48 h; actives raise or lower the signal
[1] = read-out: Intercellular Adhesion Molecule 1 (ICAM1), ICAM1 (gene 3383); test: LTEA_HepaRG_ICAM1: Life Technologies and Expression Analysis (LTEA) Assay for Intercellular Adhesion Molecule 1 (ICAM1) using HepaRG (AID 2283507)
Method in brief: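 HepaRG, 48 h exposure, 8-pt half-log series from 100 uM, 0.5% DMSO vehicle, duplicates. Readout: TaqMan qRT-PCR mRNA, housekeeping-normalized (ACTB/GAPDH/POLR2A). Bidirectional curve fit vs DMSO baseline.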

[2] = read-out: Insulin-like growth factor-binding protein 1 (IGFBP1), IGFBP1 (gene 3484); test: LTEA_HepaRG_IGFBP1: Life Technologies and Expression Analysis (LTEA) Assay for Insulin-like growth factor-binding protein 1 (IGFBP1) using HepaRG (AID 2283508)
Method in brief: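 qRT-PCR mRNA read-out (TaqMan, Fluidigm array), normalised to three housekeeping genes; HepaRG cells, 48 h exposure, 8-pt half-log series from 100 uM, 0.5% DMSO vehicle; bidirectional curve fit vs DMSO baseline.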

[3] = read-out: Interleukin 6 (IL6), IL6 (gene 3569); test: LTEA_HepaRG_IL6: Life Technologies and Expression Analysis (LTEA) Assay for Interleukin 6 (IL6) using HepaRG (AID 2283509)
Method in brief: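 HepaRG, ~100,000 cells/well, 48 h pre-culture; serum-free induction medium; cmpd 8-pt half-log from 100 uM, 0.5% DMSO, duplicate, 48 h. Lysis in RLT, TaqMan qRT-PCR; gain or loss vs DMSO.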

[4] = read-out: Interleukin 6 Receptor (IL6R), IL6R (gene 3570); test: LTEA_HepaRG_IL6R: Life Technologies and Expression Analysis (LTEA) Assay for Interleukin 6 Receptor (IL6R) using HepaRG (AID 2283510)
Method in brief: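 Concentration-response in human liver HepaRG cells: eight concentrations from 100 uM downward by half-logs, 48 h exposure, 0.5% DMSO vehicle. IL6R mRNA change measured by qRT-PCR and fitted in both directions relative to vehicle.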

[5] = read-out: Potassium channel subfamily K member 1 (KCNK1), KCNK1 (gene 3775); test: LTEA_HepaRG_KCNK1: Life Technologies and Expression Analysis (LTEA) Assay for Potassium channel subfamily K member 1 (KCNK1) using HepaRG (AID 2283511)
Method in brief: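 Gain or loss of KCNK1 mRNA is the read-out, quantified by qRT-PCR against three housekeeping genes after 48 h chemical treatment of human HepaRG liver cells. Concentrations ran from 100 uM downward in half-log steps, vehicle 0.5% DMSO.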

[6] = read-out: Keratin 19 (KRT19), KRT19 (gene 3880); test: LTEA_HepaRG_KRT19: Life Technologies and Expression Analysis (LTEA) Assay for Keratin 19 (KRT19) using HepaRG (AID 2283512)
Method in brief: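 HepaRG, 48 h chemical exposure, 8-pt half-log CRC from 100 uM, 0.5% DMSO vehicle, duplicates. Readout: TaqMan qRT-PCR of KRT19 mRNA, housekeeping-normalized (ACTB/GAPDH/POLR2A). Bidirectional fit vs DMSO baseline.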

[7] = read-out: JUN Transcription Factor, JUN (gene 3725); test: LTEA_HepaRG_JUN: Life Technologies and Expression Analysis (LTEA) Assay for JUN Transcription Factor using HepaRG (AID 2283513)
Method in brief: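 Human HepaRG liver cells receive test chemicals in 0.5% DMSO for 48 h across an eight-point range topping at 100 uM. Expression changes in JUN are scored in both directions against the DMSO vehicle.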

[8] = read-out: Lipase C (LIPC), LIPC (gene 3990); test: LTEA_HepaRG_LIPC: Life Technologies and Expression Analysis (LTEA) Assay for Lipase C (LIPC) using HepaRG (AID 2283514)
Method in brief: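 Read-out is LIPC transcript level by TaqMan qRT-PCR, normalized to three housekeeping genes, after 48 h chemical treatment of human HepaRG liver cells. Curves span eight concentrations topping at 100 uM; activity in either direction scored relative to 0.5% DMSO.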

[9] = read-out: Lipoprotein lipase (LPL), LPL (gene 4023); test: LTEA_HepaRG_LPL: Life Technologies and Expression Analysis (LTEA) Assay for Lipoprotein lipase (LPL) using HepaRG (AID 2283515)
Method in brief: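 Read-out is LPL transcript level by qRT-PCR, normalized to three housekeeping genes and fitted bidirectionally against the DMSO control. Human HepaRG cells received chemicals for 48 h at up to 100 uM.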

[10] = read-out: MicroRNA 122 (MIR122), gene 406906; test: LTEA_HepaRG_MIR122: Life Technologies and Expression Analysis (LTEA) Assay for MicroRNA 122 (MIR122) using HepaRG (AID 2283516); further: the transcript read is the microRNA miR-122
Method in brief: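 HepaRG, 48 h exposure, 8-pt half-log from 100 uM, 0.5% DMSO; TaqMan qRT-PCR; bidirectional fit vs DMSO.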

[11] = read-out: matrix metalloproteinase-10 (MMP10), MMP10 (gene 4319); test: LTEA_HepaRG_MMP10: Life Technologies and Expression Analysis (LTEA) Assay for matrix metalloproteinase-10 (MMP10) using HepaRG (AID 2283517)
Method in brief: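 Gain or loss of MMP10 mRNA is fitted relative to the 0.5% DMSO vehicle. The human hepatic line HepaRG receives a 48-hour serum-free exposure, in duplicate, with a maximum concentration of 100 uM.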

[12] = read-out: MYC, MYC (gene 4609); test: LTEA_HepaRG_MYC: Life Technologies and Expression Analysis (LTEA) Assay for MYC using HepaRG (AID 2283518)
Method in brief: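 qRT-PCR read-out of MYC transcript (Fluidigm TaqMan, housekeeping-normalized) after 48 h chemical exposure of HepaRG cells; eight concentrations, top 100 uM, half-log steps. Bidirectional curve fitting against 0.5% DMSO vehicle baseline.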

[13] = read-out: matrix metalloproteinase-3 (MMP3), MMP3 (gene 4314); test: LTEA_HepaRG_MMP3: Life Technologies and Expression Analysis (LTEA) Assay for matrix metalloproteinase-3 (MMP3) using HepaRG (AID 2283519)
Method in brief: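 HepaRG, human; 48 h dosing, 8 conc. (max 100 uM, half-log), duplicate, 0.5% DMSO. Readout: MMP3 transcript by Fluidigm TaqMan qRT-PCR, ACTB/GAPDH/POLR2A-normalised. Gain or loss fitted vs DMSO.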

[14] = read-out: Paternally Expressed 10 (PEG10), PEG10 (gene 23089); test: LTEA_HepaRG_PEG10: Life Technologies and Expression Analysis (LTEA) Assay for Paternally Expressed 10 (PEG10) using HepaRG (AID 2283520);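 on AC50: PEG10 transcript by qRT-PCR normalised to ACTB GAPDH and POLR2A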
Method in brief: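 Chemicals tested on HepaRG cells for 48 h, highest concentration 100 uM. PEG10 expression assessed by qRT-PCR relative to DMSO control.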

[15] = read-out: Nuclear factor NF-kappa-B p105 subunit (Homo sapiens) (UniProt P19838); test: LTEA_HepaRG_NFKB1: Life Technologies and Expression Analysis (LTEA) Assay for Nuclear Factor Kappa B Subunit 1 (NFKB1) using HepaRG (AID 2283521)
Method in brief: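 Differentiated human HepaRG cells in serum-free induction medium with 0.5% DMSO were exposed for 48 h to eight half-log concentrations, top 100 uM, in duplicate. NFKB1 mRNA measured by Fluidigm TaqMan qRT-PCR, normalised to ACTB, GAPDH and POLR2A; bidirectional fit versus DMSO.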

[16] = read-out: Protein phosphatase 2A (PPP2R4), PTPA (gene 5524); test: LTEA_HepaRG_PPP2R4: Life Technologies and Expression Analysis (LTEA) Assay for Protein phosphatase 2A (PPP2R4) using HepaRG (AID 2283522)
Method in brief: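 Gene-expression endpoint in HepaRG hepatic cells: 48 h treatment across eight half-log concentrations up to 100 uM in 0.5% DMSO. PPP2R4 mRNA by qRT-PCR, normalized to three endogenous control genes.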

[17] = read-out: Phosphatase and tensin (PTEN), PTEN (gene 5728); test: LTEA_HepaRG_PTEN: Life Technologies and Expression Analysis (LTEA) Assay for Phosphatase and tensin (PTEN) using HepaRG (AID 2283523)
Method in brief: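 Read-out is PTEN transcript level by multiplexed TaqMan qRT-PCR after 48 h chemical treatment of human HepaRG cultures in serum-free induction medium. Concentrations spanned 100 uM downward in half-log steps, 0.5% DMSO throughout; activity fitted in both directions against vehicle.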

[18] = read-out: solute carrier (SLC22A1), SLC22A1 (gene 6580); test: LTEA_HepaRG_SLC22A1: Life Technologies and Expression Analysis (LTEA) Assay for solute carrier (SLC22A1) using HepaRG (AID 2283524)
Method in brief: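 HepaRG (human liver line), 48 h dosing in serum-free induction medium; 8 conc., half-log down from 100 uM, 0.5% DMSO vehicle, duplicates. Endpoint: SLC22A1 mRNA, qRT-PCR, housekeeping-normalized; gain/loss fit vs DMSO.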

[19] = read-out: Pyruvate Dehydrogenase Kinase 4 (PDK4), PDK4 (gene 5166); test: LTEA_HepaRG_PDK4: Life Technologies and Expression Analysis (LTEA) Assay for Pyruvate Dehydrogenase Kinase 4 (PDK4) using HepaRG (AID 2283525)
Method in brief: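 In this multiplexed human HepaRG expression assay, cells are treated 48 h with test chemicals across an eight-point range starting at 100 uM. PDK4 mRNA changes, normalized to ACTB/GAPDH/POLR2A, are fitted in both directions relative to vehicle.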

[20] = read-out: NAD(P)H dehydrogenase [quinone] 1 (NQO1), NQO1 (gene 1728); test: LTEA_HepaRG_NQO1: Life Technologies and Expression Analysis (LTEA) Assay for NAD(P)H dehydrogenase [quinone] 1 (NQO1) using HepaRG (AID 2283526)
Method in brief: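 Human HepaRG hepatic cells received chemicals for 48 h in serum-free induction medium with 0.5% DMSO, up to 100 uM. Expression was assessed by TaqMan qRT-PCR against housekeeping controls and fitted bidirectionally against DMSO.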

Measured: AC50

Nuclear factor NF-kappa-B p105 subunit (Homo sapiens), sequence (P19838 whole entry, looked up): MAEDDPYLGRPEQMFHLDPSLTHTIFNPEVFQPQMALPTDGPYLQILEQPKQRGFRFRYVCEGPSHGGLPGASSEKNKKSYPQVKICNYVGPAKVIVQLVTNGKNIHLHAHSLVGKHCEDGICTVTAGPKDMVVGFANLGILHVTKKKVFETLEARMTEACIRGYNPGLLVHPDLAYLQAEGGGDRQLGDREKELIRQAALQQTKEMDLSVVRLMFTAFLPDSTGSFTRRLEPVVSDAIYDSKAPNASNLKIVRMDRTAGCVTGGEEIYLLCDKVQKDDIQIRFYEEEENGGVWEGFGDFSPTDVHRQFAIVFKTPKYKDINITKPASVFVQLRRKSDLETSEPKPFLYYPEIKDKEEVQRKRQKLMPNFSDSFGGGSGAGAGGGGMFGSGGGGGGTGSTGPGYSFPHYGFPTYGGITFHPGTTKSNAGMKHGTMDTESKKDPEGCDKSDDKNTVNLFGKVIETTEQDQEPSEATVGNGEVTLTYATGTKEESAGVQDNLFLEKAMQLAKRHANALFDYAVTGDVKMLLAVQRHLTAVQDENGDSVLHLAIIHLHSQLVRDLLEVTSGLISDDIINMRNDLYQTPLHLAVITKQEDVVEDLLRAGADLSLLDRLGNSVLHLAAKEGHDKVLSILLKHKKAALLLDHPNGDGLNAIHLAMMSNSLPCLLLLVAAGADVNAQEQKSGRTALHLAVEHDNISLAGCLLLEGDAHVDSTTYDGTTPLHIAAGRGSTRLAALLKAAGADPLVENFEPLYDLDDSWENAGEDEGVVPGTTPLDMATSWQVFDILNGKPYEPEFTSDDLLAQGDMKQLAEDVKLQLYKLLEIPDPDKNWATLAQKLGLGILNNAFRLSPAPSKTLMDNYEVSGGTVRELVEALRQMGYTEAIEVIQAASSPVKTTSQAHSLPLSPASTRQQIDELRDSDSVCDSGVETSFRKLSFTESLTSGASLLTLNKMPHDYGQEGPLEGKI

CSc1nnc(C(C)(C)C)c(=O)n1N
inactive: all assays above

O=C(O)c1cc(Oc2ccc(C(F)(F)F)cc2Cl)ccc1[N+](=O)[O-]
active: [9] 12.6 µM | [14] 50 µM | [19] 42.1 µM
not listed: [17]
inactive: all other assays above

Cc1cc(C2CC2)nc(Nc2ccccc2)n1
active: [4] 50 µM | [6] 22.9 µM | [18] 67.7 µM
not listed: [15] | [20]
inactive: all other assays above

COP(=O)(OC)SCn1c(=O)oc2cc(Cl)cnc21
active: [8] 79.1 µM | [14] 62.4 µM | [18] 50 µM
not listed: [13] | [20]
inactive: all other assays above

CC1=NNC(=O)N(/N=C/c2cccnc2)C1
inactive: all assays above

CCOC(=O)COc1cc(-c2nn(C)c(OC(F)F)c2Cl)c(F)cc1Cl
not listed: [20]
inactive: all other assays above

O=c1ccc(=O)[nH][nH]1
inactive: all assays above

C#CCC1=C(C)C(OC(=O)C2C(C=C(C)C)C2(C)C)CC1=O (stereo not drawn)
active: [13] 81.9 µM | [18] 74.1 µM | [19] 9.87 µM
not listed: [15]
inactive: all other assays above

CCc1cccc(CC)c1N(COC)C(=O)CCl
active: [2] 32.1 µM | [19] 28.9 µM
inactive: all other assays above

CCCSP(=O)(OCC)Oc1ccc(Br)cc1Cl (stereo not drawn)
not listed: [20]
inactive: all other assays above

COc1ccc(C(=CC(=O)N2CCOCC2)c2ccc(Cl)cc2)cc1OC
active: [14] 4.02 µM
not listed: [13] | [20]
inactive: all other assays above

Cc1ccn2nc(S(=O)(=O)Nc3c(F)cccc3F)nc2n1
not listed: [15]
inactive: all other assays above

CNc1cnn(-c2cccc(C(F)(F)F)c2)c(=O)c1Cl
active: [2] 17.4 µM | [3] 50 µM | [6] 14.5 µM | [12] 19.6 µM | [14] 32 µM | [18] 50 µM
not listed: [20]
inactive: all other assays above
